For some assays here: Entries with a potency or affinity are not part of this list.
How the values were obtained:
Parameters in all cases: scale not given: direction of the effect not stated beside the values
[1] = target: Protein translocase subunit SecA (Escherichia coli (strain K12)) (UniProt P10408); test: Assay to Identify E. coli SecA ATPase Inhibitors; assay type: functional; conditions: 30 µM
[2] = target: T1, Ubiquitin-activating enzyme e1, putative (Leishmania donovani (strain BPK282A1)) (UniProt E9BSI1); test: Leishmania donovani Ubiquitin Activating Enzyme (LdE1); assay type: functional; conditions: 30 µM
T1 sequence (whole entry): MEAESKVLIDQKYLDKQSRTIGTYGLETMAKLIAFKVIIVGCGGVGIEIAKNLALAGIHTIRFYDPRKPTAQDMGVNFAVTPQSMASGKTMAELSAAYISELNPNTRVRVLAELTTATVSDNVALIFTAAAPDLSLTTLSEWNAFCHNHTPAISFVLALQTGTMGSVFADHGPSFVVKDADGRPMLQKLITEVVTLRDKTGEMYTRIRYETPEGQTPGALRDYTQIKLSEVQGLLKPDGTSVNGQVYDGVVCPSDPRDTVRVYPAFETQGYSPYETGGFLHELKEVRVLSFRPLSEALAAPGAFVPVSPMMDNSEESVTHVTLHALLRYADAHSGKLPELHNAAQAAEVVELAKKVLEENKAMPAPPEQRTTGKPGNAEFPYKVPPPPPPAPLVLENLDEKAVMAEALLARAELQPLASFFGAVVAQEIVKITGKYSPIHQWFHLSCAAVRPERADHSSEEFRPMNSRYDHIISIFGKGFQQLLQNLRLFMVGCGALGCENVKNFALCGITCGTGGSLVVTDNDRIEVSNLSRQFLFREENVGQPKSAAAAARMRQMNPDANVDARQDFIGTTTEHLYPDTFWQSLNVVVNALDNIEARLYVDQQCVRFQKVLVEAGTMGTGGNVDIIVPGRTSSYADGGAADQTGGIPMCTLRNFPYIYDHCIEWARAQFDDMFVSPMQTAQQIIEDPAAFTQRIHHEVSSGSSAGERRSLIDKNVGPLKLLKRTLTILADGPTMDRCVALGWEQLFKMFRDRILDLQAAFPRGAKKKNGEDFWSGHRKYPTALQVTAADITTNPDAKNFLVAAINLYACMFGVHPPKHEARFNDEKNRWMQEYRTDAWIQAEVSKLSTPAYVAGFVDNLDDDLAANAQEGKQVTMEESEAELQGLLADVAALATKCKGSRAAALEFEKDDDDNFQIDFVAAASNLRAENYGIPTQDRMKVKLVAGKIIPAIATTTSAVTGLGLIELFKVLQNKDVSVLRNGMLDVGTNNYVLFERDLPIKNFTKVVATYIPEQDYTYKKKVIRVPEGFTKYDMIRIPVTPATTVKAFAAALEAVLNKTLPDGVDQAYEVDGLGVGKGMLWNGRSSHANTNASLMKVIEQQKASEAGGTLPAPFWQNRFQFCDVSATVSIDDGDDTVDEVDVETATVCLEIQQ

[3] = target: AMP-activated protein kinase, AMPK (Homo sapiens) (UniProt P54646+O43741+P54619+Q9UGJ0+Q9Y478+Q13131+Q9UGI9); test: AMP-dependent Kinase enzyme assay. An in vitro enzyme assay that detects ADP turnover that is directly proportional to AMPK activity. This uses naive AMPK that is activated during the assay with MK-8722; assay type: functional; conditions: 30 µM
[4] = target: Sialic acid-binding Ig-like lectin 9 (Homo sapiens) (UniProt Q9Y336); test: Hs-Siglec9 ALPHAscreen SOP 20170721; conditions: 10 µM
Trypanosoma cruzi = test: Trypanosoma cruzi phosphomannomutase and mannose-1-phosphate guanylyltransferase assay; assay type: functional; conditions: 10 µM
[5] = target: T2, Arginase-2, mitochondrial (Homo sapiens) (UniProt P78540); test: in vitro enzyme assay to detect the production of urea directly proportional to the activity of Arginase II; assay type: functional; conditions: 33.3 µM; further: in the data most compounds retested in dose-response had high values
T2 sequence (whole entry): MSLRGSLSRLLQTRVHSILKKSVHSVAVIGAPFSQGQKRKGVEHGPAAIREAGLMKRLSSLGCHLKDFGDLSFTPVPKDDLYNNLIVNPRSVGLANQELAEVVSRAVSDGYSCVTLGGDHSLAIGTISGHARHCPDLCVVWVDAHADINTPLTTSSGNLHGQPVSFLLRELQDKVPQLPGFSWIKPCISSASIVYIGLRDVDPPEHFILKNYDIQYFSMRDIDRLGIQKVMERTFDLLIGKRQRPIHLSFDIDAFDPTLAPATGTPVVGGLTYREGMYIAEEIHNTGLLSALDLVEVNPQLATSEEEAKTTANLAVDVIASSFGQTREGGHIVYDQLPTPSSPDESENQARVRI

[6] = target: T3, Proteasome subunit beta (Trypanosoma cruzi) (UniProt O96673); test: Trypanosoma cruzi proteasome chymotrypsin-like activity (TcProtChymo) assay.; further: in the data most compounds retested in dose-response had high values; assay type: functional; conditions: 9.37 µM
T3 sequence (whole entry): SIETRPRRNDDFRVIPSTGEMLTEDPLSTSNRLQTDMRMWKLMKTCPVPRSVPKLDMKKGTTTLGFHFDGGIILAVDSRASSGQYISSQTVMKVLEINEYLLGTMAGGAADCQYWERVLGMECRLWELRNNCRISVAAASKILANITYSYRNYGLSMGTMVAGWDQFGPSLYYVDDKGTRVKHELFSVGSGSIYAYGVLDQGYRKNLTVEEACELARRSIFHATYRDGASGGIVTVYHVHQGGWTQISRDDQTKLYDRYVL

Homo sapiens = species on record: Homo sapiens; test: To identify inhibition of the IFN signalling (Jak-Stat) pathway via expression of an eGFP reporter gene under the control of an IFN-stimulated response element (ISRE) containing MxA promoter.; assay type: functional; conditions: 30 µM
[7] = target: T4, Tyrosyl-tRNA synthetase, putative (Trypanosoma cruzi (strain CL Brener)) (UniProt Q4DSP6); test: Trypanosoma cruzi tyrosyl tRNA synthetase (TcYRS) _High Tyrosine SOP; assay type: functional; conditions: 30 µM; further: in the data most compounds retested in dose-response had high values
T4 sequence (whole entry): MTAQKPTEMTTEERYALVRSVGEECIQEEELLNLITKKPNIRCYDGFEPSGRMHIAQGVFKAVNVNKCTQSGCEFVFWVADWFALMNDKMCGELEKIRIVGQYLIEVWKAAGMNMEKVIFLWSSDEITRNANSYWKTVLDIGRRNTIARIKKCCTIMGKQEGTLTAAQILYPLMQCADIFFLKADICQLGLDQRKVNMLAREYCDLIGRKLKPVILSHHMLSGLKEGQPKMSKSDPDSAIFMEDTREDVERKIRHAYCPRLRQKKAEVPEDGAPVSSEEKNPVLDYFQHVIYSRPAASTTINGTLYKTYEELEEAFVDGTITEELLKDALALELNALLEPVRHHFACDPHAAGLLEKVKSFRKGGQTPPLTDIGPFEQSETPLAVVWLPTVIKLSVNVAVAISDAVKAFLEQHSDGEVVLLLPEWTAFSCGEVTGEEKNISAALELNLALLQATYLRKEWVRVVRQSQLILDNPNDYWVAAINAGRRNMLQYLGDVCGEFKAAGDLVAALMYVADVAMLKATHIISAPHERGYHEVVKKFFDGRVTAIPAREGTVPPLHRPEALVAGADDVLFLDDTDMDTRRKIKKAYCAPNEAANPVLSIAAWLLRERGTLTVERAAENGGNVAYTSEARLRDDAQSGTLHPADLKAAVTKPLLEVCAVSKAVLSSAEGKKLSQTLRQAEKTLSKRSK

[8] = target: T4, Tyrosyl-tRNA synthetase, putative (Trypanosoma cruzi (strain CL Brener)); test: Trypanosoma cruzi tyrosyl tRNA synthetase (TcYRS) SOP; assay type: functional; conditions: 30 µM
[9] = target: Chromo domain-containing protein 1 (Saccharomyces cerevisiae (strain ATCC 204508 / S288c) (Baker's yeast)) (UniProt P32657); test: ScCHD-1 Enzyme Inhibition Assay; assay type: functional; conditions: 30 µM; further: in the data most compounds retested in dose-response had high values
Sequence of Chromo domain-containing protein 1 (Saccharomyces cerevisiae (strain ATCC 204508 / S288c) (Baker's yeast)) (P32657 whole entry, the tested form may be a part): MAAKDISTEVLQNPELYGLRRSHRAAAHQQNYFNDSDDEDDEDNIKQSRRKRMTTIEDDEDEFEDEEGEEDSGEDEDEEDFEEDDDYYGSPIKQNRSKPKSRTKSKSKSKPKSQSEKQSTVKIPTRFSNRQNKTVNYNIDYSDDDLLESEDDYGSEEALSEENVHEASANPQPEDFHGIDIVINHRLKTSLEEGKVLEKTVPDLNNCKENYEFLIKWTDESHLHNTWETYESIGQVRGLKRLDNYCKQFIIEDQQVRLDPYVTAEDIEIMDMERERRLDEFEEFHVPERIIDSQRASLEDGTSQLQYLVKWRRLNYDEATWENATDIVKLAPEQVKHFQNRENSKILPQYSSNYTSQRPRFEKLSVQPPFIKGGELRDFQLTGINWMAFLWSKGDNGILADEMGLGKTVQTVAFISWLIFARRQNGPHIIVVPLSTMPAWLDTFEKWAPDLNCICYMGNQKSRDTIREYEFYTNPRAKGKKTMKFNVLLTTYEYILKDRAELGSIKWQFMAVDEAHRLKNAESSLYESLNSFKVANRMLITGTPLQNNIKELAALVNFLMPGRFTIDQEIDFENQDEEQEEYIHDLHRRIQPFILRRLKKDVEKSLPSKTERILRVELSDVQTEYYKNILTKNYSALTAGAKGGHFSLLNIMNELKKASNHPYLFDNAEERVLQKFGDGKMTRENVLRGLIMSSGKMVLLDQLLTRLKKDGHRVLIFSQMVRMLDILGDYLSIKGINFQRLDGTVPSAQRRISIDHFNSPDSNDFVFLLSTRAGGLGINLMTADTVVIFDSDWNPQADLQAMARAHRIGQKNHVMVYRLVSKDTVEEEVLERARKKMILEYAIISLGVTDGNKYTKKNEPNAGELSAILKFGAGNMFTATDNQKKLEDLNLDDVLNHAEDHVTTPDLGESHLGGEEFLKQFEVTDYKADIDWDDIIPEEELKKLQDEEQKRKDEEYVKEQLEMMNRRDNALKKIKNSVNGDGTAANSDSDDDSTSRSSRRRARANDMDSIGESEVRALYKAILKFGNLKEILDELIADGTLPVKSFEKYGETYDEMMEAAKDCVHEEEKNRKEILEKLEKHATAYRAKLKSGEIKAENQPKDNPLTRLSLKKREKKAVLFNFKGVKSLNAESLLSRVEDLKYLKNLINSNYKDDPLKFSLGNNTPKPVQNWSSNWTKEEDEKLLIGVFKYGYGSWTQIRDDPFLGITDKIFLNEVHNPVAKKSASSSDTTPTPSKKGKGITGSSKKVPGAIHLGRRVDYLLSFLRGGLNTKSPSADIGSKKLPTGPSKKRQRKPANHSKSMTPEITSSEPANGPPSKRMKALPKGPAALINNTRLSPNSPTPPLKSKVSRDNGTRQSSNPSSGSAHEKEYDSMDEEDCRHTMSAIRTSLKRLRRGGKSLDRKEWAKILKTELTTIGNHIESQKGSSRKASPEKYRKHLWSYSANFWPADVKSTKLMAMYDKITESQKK

Sequence of Sialic acid-binding Ig-like lectin 9 (Homo sapiens) (Q9Y336 whole entry): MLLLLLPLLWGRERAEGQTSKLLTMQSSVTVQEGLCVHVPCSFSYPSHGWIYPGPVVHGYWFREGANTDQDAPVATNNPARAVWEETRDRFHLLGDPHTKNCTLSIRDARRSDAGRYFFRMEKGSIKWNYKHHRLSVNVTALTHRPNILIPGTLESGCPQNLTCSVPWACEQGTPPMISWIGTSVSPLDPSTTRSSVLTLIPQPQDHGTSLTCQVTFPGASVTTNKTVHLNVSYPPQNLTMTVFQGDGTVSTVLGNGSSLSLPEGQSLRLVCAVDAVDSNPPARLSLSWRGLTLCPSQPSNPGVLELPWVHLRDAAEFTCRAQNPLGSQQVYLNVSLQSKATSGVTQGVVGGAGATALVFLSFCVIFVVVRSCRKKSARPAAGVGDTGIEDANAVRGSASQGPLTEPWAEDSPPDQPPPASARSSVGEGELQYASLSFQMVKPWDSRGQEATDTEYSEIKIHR
Sequence of Protein translocase subunit SecA (Escherichia coli (strain K12)) (P10408 whole entry): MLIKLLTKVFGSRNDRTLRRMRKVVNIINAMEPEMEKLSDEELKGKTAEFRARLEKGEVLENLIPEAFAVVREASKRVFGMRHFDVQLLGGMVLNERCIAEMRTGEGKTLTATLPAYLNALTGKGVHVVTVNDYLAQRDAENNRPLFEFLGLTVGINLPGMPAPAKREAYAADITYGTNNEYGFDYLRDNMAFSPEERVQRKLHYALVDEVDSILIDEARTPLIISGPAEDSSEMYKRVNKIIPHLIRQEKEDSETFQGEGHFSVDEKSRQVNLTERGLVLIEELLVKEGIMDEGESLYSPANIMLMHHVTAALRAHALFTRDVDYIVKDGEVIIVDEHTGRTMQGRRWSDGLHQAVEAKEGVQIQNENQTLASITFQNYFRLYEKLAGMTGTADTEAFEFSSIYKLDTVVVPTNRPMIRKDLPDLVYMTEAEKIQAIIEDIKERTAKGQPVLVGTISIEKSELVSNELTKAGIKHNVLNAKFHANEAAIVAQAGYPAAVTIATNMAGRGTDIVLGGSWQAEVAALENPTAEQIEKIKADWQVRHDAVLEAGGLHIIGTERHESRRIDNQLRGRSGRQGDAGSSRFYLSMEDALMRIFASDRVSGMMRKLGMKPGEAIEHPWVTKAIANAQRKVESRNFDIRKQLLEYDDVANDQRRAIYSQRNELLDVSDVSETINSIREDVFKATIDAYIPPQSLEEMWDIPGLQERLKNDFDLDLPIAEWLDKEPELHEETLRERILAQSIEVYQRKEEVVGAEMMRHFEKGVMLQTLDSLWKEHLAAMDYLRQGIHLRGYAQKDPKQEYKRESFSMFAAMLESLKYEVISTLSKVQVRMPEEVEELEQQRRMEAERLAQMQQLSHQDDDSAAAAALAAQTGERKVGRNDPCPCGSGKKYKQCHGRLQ

## Cc1nn(C)c(C)c1C1CCCN1C(=O)CCNc1ncccn1 (stereo not given)
[1]
  Percent Effect: -5.59%
[2]
  Percent Effect: 18.4%
[3]
  Percent Effect: -8.92%
[4]
  Percent Effect: 11.3%
Trypanosoma cruzi
  Percent Effect: 5.32%
[5]
  Percent Effect: -8.63%
[6]
  Percent Effect: -1.1%
Homo sapiens
  Percent Effect: -2.96%
[7]
  Percent Effect: 3.45%
[8]
  Percent Effect: 18.5%
[9]
  Percent Effect: -4.96%

## CCNC(=O)c1nnn(Cc2ccccc2)c1OC
[1]
  Percent Effect: -3.93%
[2]
  Percent Effect: 1.33%
[3]
  Percent Effect: 3.51%
[4]
  Percent Effect: 5.7%
Trypanosoma cruzi
  Percent Effect: -0.197%
[5]
  Percent Effect: -8.63%
[6]
  Percent Effect: 7.95%
Homo sapiens
  Percent Effect: -9.5%
[7]
  Percent Effect: 5.29%
[8]
  Percent Effect: 7.69%
[9]
  Percent Effect: -2.11%

## CCn1c(N)nc2cc(C(=O)NCCc3sccc3C)cnc21
[1]
  Percent Effect: -4.71%
[2]
  Percent Effect: -2.74%
[3]
  Percent Effect: 1.2%
[4]
  Percent Effect: 24.5%
Trypanosoma cruzi
  Percent Effect: 5.29%
[5]
  Percent Effect: -2.73%
[6]
  Percent Effect: 28.6%
Homo sapiens
  Percent Effect: 8.68%
[7]
  Percent Effect: 3.23%
[8]
  Percent Effect: 20%
[9]
  Percent Effect: -6.44%

## CCc1ccc(-n2c(=O)[nH]c3nc(N4CCSCC4)ncc3c2=O)cc1
[1]
  Percent Effect: -2.14%
[2]
  Percent Effect: 21.1%
[3]
  Percent Effect: 0.234%
[4]
  Percent Effect: -5.88%
Trypanosoma cruzi
  Percent Effect: 1.85%
[5]
  Percent Effect: 5.92%
[6]
  Percent Effect: 15.8%
Homo sapiens
  Percent Effect: -2.32%
[7]
  Percent Effect: 0%
[8]
  Percent Effect: 5.2%
[9]
  Percent Effect: 45.8%

## Cc1ccn(-c2ccccc2NCc2cccnc2C)n1
[1]
  Percent Effect: -0.328%
[2]
  Percent Effect: 0%
[3]
  Percent Effect: 2.86%
[4]
  Percent Effect: -2.06%
Trypanosoma cruzi
  Percent Effect: -0.196%
[5]
  Percent Effect: 0%
[6]
  Percent Effect: 3.02%
Homo sapiens
  Percent Effect: 17.4%
[7]
  Percent Effect: -1.07%
[8]
  Percent Effect: -2.5%
[9]
  Percent Effect: -0.646%

## N#Cc1ccc(NCCNc2ccc(C(F)(F)F)cn2)nc1
[1]
  Percent Effect: -2.89%
[2]
  Percent Effect: 7.89%
[3]
  Percent Effect: 4.53%
[4]
  Percent Effect: 10.9%
Trypanosoma cruzi
  Percent Effect: 3.01%
[5]
  Percent Effect: -1.53%
[6]
  Percent Effect: 10.7%
Homo sapiens
  Percent Effect: 104%
[7]
  Percent Effect: 8.33%
[8]
  Percent Effect: 24.4%
[9]
  Percent Effect: 2.5%

## NC(=O)CN1CC2(CCC1=O)CCN(Cc1cc(F)ccc1Cl)CC2
[1]
  Percent Effect: -3.36%
[2]
  Percent Effect: 16%
[3]
  Percent Effect: -3.98%
[4]
  Percent Effect: 13.3%
Trypanosoma cruzi
  Percent Effect: 7.5%
[5]
  Percent Effect: 5.73%
[6]
  Percent Effect: 18%
Homo sapiens
  Percent Effect: 8.19%
[7]
  Percent Effect: 3.83%
[8]
  Percent Effect: 18.5%
[9]
  Percent Effect: -5.6%

## CN(C)C(=O)CN1C[C@@H]2CC[C@H](C1)N(Cc1cc(F)ccc1F)C2
[1]
  Percent Effect: -2.16%
[2]
  Percent Effect: 5.48%
[3]
  Percent Effect: 42.7%
[4]
  Percent Effect: 2.19%
Trypanosoma cruzi
  Percent Effect: -9.13%
[5]
  Percent Effect: -2.79%
[6]
  Percent Effect: 20.6%
Homo sapiens
  Percent Effect: 15.6%
[7]
  Percent Effect: 4.17%
[8]
  Percent Effect: 6.17%
[9]
  Percent Effect: -5.68%

## c1cc2c(cc1C1CCCN1Cc1nnnn1C1CC1)OCCO2 (stereo not given)
[1]
  Percent Effect: -3.24%
[2]
  Percent Effect: 6.94%
[3]
  Percent Effect: -13.5%
[4]
  Percent Effect: 29.5%
Trypanosoma cruzi
  Percent Effect: 6.32%
[5]
  Percent Effect: -5.74%
[6]
  Percent Effect: 4.39%
Homo sapiens
  Percent Effect: -5.04%
[7]
  Percent Effect: 5.26%
[8]
  Percent Effect: 15.4%
[9]
  Percent Effect: -4.08%

## Cc1[nH]ncc1C(=O)N1CCCC(c2cc(C(F)(F)F)[nH]n2)C1 (stereo not given)
[1]
  Percent Effect: -6.98%
[2]
  Percent Effect: 8.11%
[3]
  Percent Effect: -26.4%
[4]
  Percent Effect: 5.54%
Trypanosoma cruzi
  Percent Effect: -6.59%
[5]
  Percent Effect: -3.51%
[6]
  Percent Effect: 2.69%
Homo sapiens
  Percent Effect: 14.8%
[7]
  Percent Effect: 2.97%
[8]
  Percent Effect: 6.1%
[9]
  Percent Effect: 3.81%
